Laboratory results: PubChem BioAssay
Several values for one entry are separate records, joined by “and”; a condition that tells them apart may be missing. Equal entries are not always repeated. Activity calls are given as the source filed them. No rule for the calls is given here.

Test: C. elegans survival during P. aeruginosa infection – whole organism (AID 651566);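 also: tested at 14 µM; sign flipped so higher z means a lower ratio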
Details: C. elegans killed by P. aeruginosa, survival ratio
In the case of `CCn1c(-c2nonc2N)nc2c(C#CC(C)(C)O)nc(OC[C@@H](N)c3ccccc3)cc21`, the z-score was 0.96 (inactive).
With `COc1ccc(-c2cc3c(N)ncnc3o2)cc1` the z-score was 0.775 (inactive).
In the case of `COc1cc(/C=N/Nc2ncnc3[nH]ncc23)ccc1O`, the z-score was 0.42 (inactive).
For `CN(C)c1cc2c(Nc3ccc4nc(Cc5ccccc5)[nH]c4c3)ncnc2cn1`, the z-score was 0.16 (inactive).
With `FC(F)(F)c1ccc(-c2nn3ncccc3c2-c2ccnc(Nc3ccc4c(c3)OCCO4)n2)cc1` the z-score was -0.48 (inactive).
With `NS(=O)(=O)c1ccc(N=Nc2c(O)[nH]c3ccc(C(=O)NCCCn4ccnc4)cc23)cc1` the z-score was 0.195 (inactive).
In the case of `CN(c1ccc(NC(=O)Nc2ccc(OC(F)(F)F)cc2)cc1)c1ccnc(Nc2cccc(S(N)(=O)=O)c2)n1`, the z-score was 1.04 (inactive).
With `CCn1c(-c2nonc2N)nc2cnc(Oc3cccc(NC(=O)c4ccc(OCCN5CCOCC5)cc4)c3)cc21` the z-score was 0.625 (inactive).
With `COc1cccc(-n2ncc3c(N/N=C/c4ccc(F)cc4)ncnc32)c1` the z-score was -1.12 (inactive).
For `COc1cc2ncn(-c3cc(OCc4ccccc4S(C)(=O)=O)c(C#N)s3)c2cc1OC`, the z-score was -0.355 (inactive).
For `COc1ccc(COc2ccc(Cc3cnc(N)nc3N)cc2OC)cc1`, the z-score was -0.075 (inactive).
In the case of `CN(C)c1cc2c(Nc3ccc4c(cnn4Cc4ccccc4)c3)ncnc2cn1`, the z-score was 0.66 (inactive).
In the case of `CN1CCC(n2cnc(-c3ccc(F)cc3)c2-c2ccnc(Nc3ccccc3)n2)CC1`, the z-score was 0.955 (inactive).
With `N#Cc1c(NC(=O)c2ccccc2F)sc2c1CCCC2` the z-score was 0.24 (inactive).
For `CC(=O)Nc1cccc(C#Cc2cncnc2Nc2ccc(OCc3cccc(F)c3)c(Cl)c2)c1`, the z-score was 0.045 (inactive).
For `CCOc1ccc2c(-c3ccnc(Nc4cc(OC)cc(C(F)(F)F)c4)n3)cnn2n1`, the z-score was -0.445 (inactive).
In the case of `Nc1nccc(-c2c(-c3ccc(F)cc3)ncn2C2CCNCC2)n1`, the z-score was -0.995 (inactive) and 0.19 (inactive).
With `NC(=O)c1ccc2c(-c3ccnc(NCCCO)n3)c(-c3ccc(F)cc3)nn2c1` the z-score was -0.18 (inactive).
With `Fc1cccc(COc2ccc(Nc3ncnc4sc(-c5ccco5)cc34)cc2Cl)c1` the z-score was 0.87 (inactive).
With `Fc1cccc(COc2ccc(Nc3ncnc4cc(-c5ccc[nH]5)sc34)cc2Cl)c1` the z-score was 0.215 (inactive).
In the case of `C#Cc1cccc(Nc2ncnc3ccc(OCCCCNCCS(C)(=O)=O)cc23)c1`, the z-score was 0.035 (inactive).
In the case of `O=S1CCN(Cc2ccc(-c3ccc4ncnc(Nc5ccc(OCc6ccccc6)c(Cl)c5)c4c3)o2)CC1`, the z-score was 0.67 (inactive).
For `O=C1NC(=O)C(c2ccccc2Cl)=C1Nc1cccc(O)c1`, the z-score was -0.34 (inactive).
With `NC(=O)c1ccc(-c2nc(-c3ccc4c(c3)OCO4)c(-c3ccccn3)[nH]2)cc1` the z-score was -0.47 (inactive).
For `CN(C)CCOc1ccc(-c2nc(-c3ccc4c(c3)CC/C4=N\O)c(-c3ccncc3)[nH]2)cc1`, the z-score was -0.45 (inactive).
In the case of `FC(F)(F)c1cccc(Nc2nccc(-c3cnn4nc(-c5ccccc5)ccc34)n2)c1`, the z-score was 1.3 (inactive).
With `Nc1ncnc2occ(-c3ccc(NC(=O)Nc4cc(C(F)(F)F)ccc4F)cc3)c12` the z-score was -0.79 (inactive) and 0.505 (inactive).
For `Cn1cc(/C=C2\C(=O)Nc3cccnc32)c2ccccc21`, the z-score was 0.915 (inactive).
For `Cc1ccc(O)cc1Nc1ccnc2cc(-c3ccccn3)ccc12`, the z-score was -1.05 (inactive).
For `Cn1c(-c2nonc2N)nc2cnccc21`, the z-score was -0.36 (inactive).
In the case of `Fc1ccc(-c2nc3n(c2-c2ccncc2)CCS3)cc1`, the z-score was 0.075 (inactive).
In the case of `COc1ccc(-c2oc3ncnc(N)c3c2-c2ccc(NC(=O)Nc3cc(C(F)(F)F)ccc3F)cc2)cc1`, the z-score was 0.785 (inactive).
For `NS(=O)(=O)c1ccc(N=Nc2c(O)[nH]c3ccc(Cl)cc23)cc1`, the z-score was 0.005 (inactive).
